Experimental data from the supplement of paper PMC11732987, “Enantioselective OTUD7B fragment discovery through chemoproteomics screening and high-throughput optimisation” (Communications Chemistry, 2025).
Values without a mark were called inactive.

Molecular target: T1, VCPIP1 (UniProt Q96JH7)
T1 sequence (whole entry): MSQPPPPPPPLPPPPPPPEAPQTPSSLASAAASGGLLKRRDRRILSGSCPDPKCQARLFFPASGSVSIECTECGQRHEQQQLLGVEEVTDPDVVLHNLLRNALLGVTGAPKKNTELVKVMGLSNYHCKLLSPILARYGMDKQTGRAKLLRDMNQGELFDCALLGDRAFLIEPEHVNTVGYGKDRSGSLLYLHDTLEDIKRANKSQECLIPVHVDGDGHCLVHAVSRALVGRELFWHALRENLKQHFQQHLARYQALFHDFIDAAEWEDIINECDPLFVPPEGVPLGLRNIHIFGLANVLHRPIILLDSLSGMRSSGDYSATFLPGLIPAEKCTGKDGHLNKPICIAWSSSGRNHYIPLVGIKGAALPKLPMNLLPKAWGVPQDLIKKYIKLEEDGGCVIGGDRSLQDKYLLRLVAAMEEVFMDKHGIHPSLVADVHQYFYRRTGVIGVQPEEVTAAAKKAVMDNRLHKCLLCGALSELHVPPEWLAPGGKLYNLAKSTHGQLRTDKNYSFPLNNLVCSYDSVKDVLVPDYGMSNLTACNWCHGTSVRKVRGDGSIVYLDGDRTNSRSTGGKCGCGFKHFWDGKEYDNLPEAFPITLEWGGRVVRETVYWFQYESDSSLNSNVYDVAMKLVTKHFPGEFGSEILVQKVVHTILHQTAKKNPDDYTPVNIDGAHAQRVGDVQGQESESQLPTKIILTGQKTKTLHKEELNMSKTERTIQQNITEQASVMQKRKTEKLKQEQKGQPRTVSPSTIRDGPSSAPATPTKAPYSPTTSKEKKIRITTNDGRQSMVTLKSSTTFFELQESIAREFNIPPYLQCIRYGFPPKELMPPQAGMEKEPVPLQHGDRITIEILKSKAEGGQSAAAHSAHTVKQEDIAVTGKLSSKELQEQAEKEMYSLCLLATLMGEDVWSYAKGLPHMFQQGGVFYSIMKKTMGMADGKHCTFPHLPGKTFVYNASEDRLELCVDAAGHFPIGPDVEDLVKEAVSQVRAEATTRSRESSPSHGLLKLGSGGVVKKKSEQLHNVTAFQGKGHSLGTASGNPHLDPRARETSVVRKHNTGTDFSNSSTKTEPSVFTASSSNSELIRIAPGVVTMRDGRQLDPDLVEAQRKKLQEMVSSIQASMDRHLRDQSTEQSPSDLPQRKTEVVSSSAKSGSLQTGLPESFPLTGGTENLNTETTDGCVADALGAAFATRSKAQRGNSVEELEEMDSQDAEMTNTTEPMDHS
Assay: log2 ratio of Biotin-Ahx-Ub-VS probe labelling (fragment/DMSO); higher = less target engagement (more negative = stronger competition), active = hit call of the paper (q ≤ 0.05, log2 ratio ≤ -1)
Settings: compound concentration: 200 uM; treatment time: 3 h
Procedure: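 Competitive ABPP in HEK293T cell lysate. Lysates were treated with each chloroacetamide fragment at 200 µM for 3 h, then with Biotin-Ahx-Ub-VS (0.5 µM, 1 h), NeutrAvidin-enriched and analysed by diaPASEF LC-MS/MS. Protein LFQ was median-normalised; average log2 ratio is fragment/DMSO from an unpaired t-test (n=3 treated, n=44 DMSO). Hits: q ≤ 0.05, log2 ratio ≤ -1, unique peptides ≥ 2.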

Row | Structure (SMILES) | log2 ratio of Biotin-Ahx-Ub-VS probe labelling
1 | O=C(CCl)N1CCOC(CCc2ccccc2)C1 (stereo not given) | -2.79 (active)
2 | CN1c2ccccc2C(NC(=O)CCl)CS1(=O)=O (stereo not given) | -2.14 (active)
3 | O=C(CCl)N1CCN2C(=O)CCC2C1 (stereo not given) | -0.0347
4 | Cc1ccc2nnc(CNC(=O)CCl)n2c1 | -1.34 (active)
5 | O=C(CCl)N1CCC(C(=O)N2CCCCCC2)CC1 | -0.246
6 | Cl.O=C(CCl)N1CCC(Cc2nccs2)C1 (stereo not given) | -2.29 (active)
7 | O=C(CCl)Nc1ccc(F)cc1F | -0.736
8 | Cc1cc(C2CCCN2C(=O)CCl)nn1C.Cl (stereo not given) | -0.866
9 | N#Cc1ccccc1N1CCN(C(=O)CCl)CC1 | -1.53 (active)
10 | O=C(CCl)Nc1cc2c(cc1Cl)OCCO2 | -0.947
11 | Cl.O=C(CCl)N1CCN(Cc2ccccc2)CC1 | -0.476
12 | O=C(CCl)N[C@H]1CCS(=O)(=O)c2ccccc21 | -0.862
13 | O=C(CCl)N1CCc2sccc2C1 | -0.819
14 | Cc1cccc(C(CNC(=O)CCl)N2CCOCC2)c1.Cl (stereo not given) | -0.833
15 | NC(=O)C(Cc1ccccc1)NC(=O)CCl (stereo not given) | -0.38
16 | O=C(CCl)Nc1ccccc1C(F)(F)F | -0.635
17 | Cl.O=C(CCl)N1CCC(n2nc3ccccc3n2)CC1 | -2.56 (active)
18 | NC(=O)C1CCCN(C(=O)CCl)C1 (stereo not given) | -0.167
19 | O=C(CCl)N1CCC(c2nc3ccccc3o2)CC1 | -2.76 (active)
20 | Cc1cc(C(=O)NC2CCN(C(=O)CCl)CC2)no1 | -0.548

Row | Structure (SMILES) | log2 ratio of Biotin-Ahx-Ub-VS probe labelling
21 | Cl.Cn1c(CNC(=O)CCl)nc2cccnc21 | -0.977
22 | Cl.O=C(CCl)N1CCc2ncncc2C1 | -0.0226
23 | CN(C(=O)CCl)c1nc2ccccc2s1 | -0.54
24 | O=C(CCl)Nc1cc(Cl)ccc1C(=O)O | -0.241
25 | CC1CN(c2ccc(NC(=O)CCl)cc2)CC(C)O1 (stereo not given) | -0.624
26 | O=C(CCl)Nc1cccc(NC(=O)c2ccccc2)c1 | -2.42 (active)
27 | COc1cccc(CN(C)C(=O)CCl)c1 | -0.854
28 | CN(Cc1nc2ccccc2[nH]1)C(=O)CCl.Cl | -0.467
29 | O=C(CCl)Nc1nc(-c2cccs2)cs1 | -2.02 (active)
30 | Cc1nc(CN2CCN(C(=O)CCl)CC2)cs1 | -0.304
31 | NC(=O)C1CCCCN1C(=O)CCl (stereo not given) | -0.253
32 | O=C(CCl)N1CCCC2CCCCC21 (stereo not given) | -2.13 (active)
33 | O=C(O)C1Cc2ccccc2CN1C(=O)CCl (stereo not given) | -0.368
34 | O=C(CCl)NC1CCOc2ccccc21 (stereo not given) | -2.21 (active)
35 | O=C(CCl)Nc1cccc2ncccc12 | -0.848
36 | Cc1ccc(CN(C)C(=O)CCl)o1 | -0.13
37 | COCC1C=CCCN1C(=O)CCl (stereo not given) | -0.426
38 | CC(NC(=O)CCl)c1noc(Cc2ccccc2)n1 (stereo not given) | -1.42 (active)
39 | O=C(CCl)NC1CCC(C(F)(F)F)CC1 (stereo not given) | -1.35 (active)
40 | COc1cc(Cl)c(C)cc1NC(=O)CCl | -1.24 (active)
